The record followed here is PubChem BioAssay.

Structures are written as SMILES. Active and inactive are the calls of the source. Unless noted, the rule behind the calls is not given here.

Test [1] deals with Wnt5a (protein binding on small-molecule microarray). Briefly: Wnt5a binders on small-molecule microarray, primary screen, biophysical, 635/667 nm fluorescence (AID 1142).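 Note: fluorescence read at 667 nm with signal to noise per printed feature.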 The settings on record: 635 nm fluorescence, higher = more signal.
Test [2] can be described thus: cell viability in Huh7 cells, primary screen, cytotoxicity control for HCV replication inhibitor project, CellTiter-Glo luminescence, basal, 48 h (AID 1143).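 Note: Huh7 hepatoma cells carrying a hepatitis C replication reporter with no stimulus; test concentration not given here.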 The settings on record: Huh7 HCV replicon, higher = more signal, called active from +8 up or from −8 down. (Cellular ATP, detected with luciferase, serves as a proxy for viable cell number.)
The nature of test [3]: P. aeruginosa biofilm formation inhibitors, primary screen, PAO1 strain, BacTiter-Glo luminescence, LB-PBS (AID 1144). The settings on record: 12 h, higher = more signal.
A short description of test [4]: CREB reporter modulators without forskolin, primary screen, cell-based, PC12, CRE-LacZ reporter, unstimulated (AID 1145). The settings on record: no forskolin, luminescence, 4.5 h, higher = more signal, called active from +8 up or from −8 down.
Test [5] is described as follows: CREB reporter modulators under forskolin, primary screen, cell-based, PC12, CRE-LacZ reporter, forskolin-stimulated (AID 1146).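 Note: PC12 cells with 6xCRE LacZ reporter stimulated by forskolin 10 µM; beta-galactosidase reporter signal reflecting CREB driven transcription.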 Conditions: luminescence, 4.5 h, higher = more signal, called active from +8 up or from −8 down.
Test [6] addresses Streptavidin (Streptomyces avidinii) (UniProt P22629). Description: streptavidin binders on small-molecule microarray, primary screen, artefact control for SMM compound annotation, biophysical, 635/667 nm fluorescence (AID 1147).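 Note: signal reflects streptavidin binding to arrayed compounds as a control protein.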 Conditions: streptavidin binding, higher = more signal.
Test [7] is described as follows: small-molecule binders of probe aInhba, primary screen, biochemical, small-molecule microarray, 635/667 nm fluorescence (AID 1148).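 Note: score merges 667nm spot fluorescence with signal-to-noise for antibody binding to printed compounds.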 The settings on record: higher = more signal.
Test [8] concerns the target Torsin-1A (Homo sapiens) (UniProt O14656). Briefly: torsin A binders from cell lysate, primary screen, small-molecule microarray, wild-type, 635/667 nm (AID 1149). The settings on record: COS7 hTOR1A-WT lysate, 635 nm fluorescence, higher = more signal.
Test [9] has the same target. Briefly: small-molecule binders of mutant TOR1A in lysate, primary screen, cell lysate, small-molecule microarray, COS7 lysate, 635/667 nm fluorescence (AID 1150).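 Note: score pools 667 nm emission and signal to noise measuring lysate protein binding.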 Conditions: COS7 hTOR1A mutant lysate, 635 nm fluorescence, higher = more signal.
Test [10] deals with Sonic hedgehog protein (Shh). Briefly: small-molecule binders of Shh protein, primary screen, biochemical, small-molecule microarray, 635/667 nm fluorescence (AID 1151).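 Note: Shh protein binding to compounds spotted on small-molecule microarray slides; score combines spot fluorescence intensity with signal-to-noise across triplicate slides.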 Conditions: small-molecule microarray binding, 635 nm fluorescence; higher = more signal.
Test [11] can be described thus: E. coli DRC41 culture turbidity changes, primary screen, E. coli filamentation inducer project, strain DRC41, OD650, 48 h (AID 1152).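 Note: E. coli MC1000 strain DRC41 lacking acrAB efflux pump and sulA.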 Conditions: E. coli DRC41 (acrAB sulA), higher = more signal, called active from +8 up or from −8 down.
The nature of test [12]: small-molecule binders of probe aLefty1, primary screen, biochemical, small-molecule microarray, 635/667 nm fluorescence (AID 1153).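 Note: score merges spot fluorescence with signal-to-noise ratio from the scanned slide images.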 The settings on record: higher = more signal.
Test [13] in a line: PSAC antagonists in infected red cells, primary screen, cell-based, P. falciparum Indochina, OD700, 1 h (AID 1154). Conditions: P. falciparum Indochina infected RBC osmotic lysis, higher = more signal, called active from +8 up or from −8 down.
A short description of test [14]: PSAC antagonists in infected red cells, primary screen, cell-based, P. falciparum Indochina, OD700, 2 h (AID 1155).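 Note: lysis reports solute entry through the parasite surface anion channel PSAC; channel blockers reduce lysis of infected cells.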 Conditions: P. falciparum Indochina infected erythrocytes, osmotic lysis OD700; higher = more signal, called active from +8 up or from −8 down.
Test [15] is described as follows: osmotic lysis modulators in infected erythrocytes, primary screen, PSAC antagonist project, cell-based, P. falciparum Indochina, OD700, 3 h (AID 1156). The settings on record: higher = more signal, called active from +8 up or from −8 down.
The nature of test [16]: PSAC antagonists in infected red cells, primary screen, cell-based, P. falciparum Indochina, OD700, 18 h (AID 1157). Conditions: P. falciparum Indochina infected erythrocytes, osmotic lysis OD700, 18 h; higher = more signal, called active from +8 up or from −8 down.
Test [17] in a line: modulators of S6 phosphorylation in cells, primary screen, cell-based, A549, cytoblot, luminescence, serum-stimulated (AID 1158).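 Note: serum-stimulated A549 lung adenocarcinoma cells; signal is phosphorylated S6 detected by cytoblot immunostaining with HRP secondary.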 The settings on record: A549 phospho-S6 cytoblot, 5 h, higher = more signal.
The target in test [18] is NADPH oxidase 2 (Homo sapiens) (UniProt P04839). Briefly: NOX2-dependent H2O2 signal modulators, primary screen, NOX inhibitor project, cell-based, HEK293-NOX2, PMA-stimulated, Amplex Red fluorescence (AID 1159). Note: test concentration not given here. The settings on record: 45 min, higher = more signal, called active from +8 up or from −8 down.
Test [19] has as its target NADPH oxidase 4 (Homo sapiens) (UniProt Q9NPH5). Briefly: NOX4-dependent H2O2 signal modulators, primary screen, NOX inhibitor project, cell-based, HEK293-NOX4, tetracycline-induced, Amplex Red fluorescence (AID 1160). Conditions: 45 min, higher = more signal, called active from +8 up or from −8 down.
For test [20], the target named is NADPH oxidase 5 (Homo sapiens) (UniProt Q96PH1). Description: NOX5-dependent H2O2 signal modulators, primary screen, NOX inhibitor project, cell-based, HEK293-NOX5, Amplex Red fluorescence (AID 1161). The settings on record: HEK293-NOX5, ionomycin, 45 min, higher = more signal.
Chain of NADPH oxidase 5 (Homo sapiens) (Q96PH1 whole entry, looked up): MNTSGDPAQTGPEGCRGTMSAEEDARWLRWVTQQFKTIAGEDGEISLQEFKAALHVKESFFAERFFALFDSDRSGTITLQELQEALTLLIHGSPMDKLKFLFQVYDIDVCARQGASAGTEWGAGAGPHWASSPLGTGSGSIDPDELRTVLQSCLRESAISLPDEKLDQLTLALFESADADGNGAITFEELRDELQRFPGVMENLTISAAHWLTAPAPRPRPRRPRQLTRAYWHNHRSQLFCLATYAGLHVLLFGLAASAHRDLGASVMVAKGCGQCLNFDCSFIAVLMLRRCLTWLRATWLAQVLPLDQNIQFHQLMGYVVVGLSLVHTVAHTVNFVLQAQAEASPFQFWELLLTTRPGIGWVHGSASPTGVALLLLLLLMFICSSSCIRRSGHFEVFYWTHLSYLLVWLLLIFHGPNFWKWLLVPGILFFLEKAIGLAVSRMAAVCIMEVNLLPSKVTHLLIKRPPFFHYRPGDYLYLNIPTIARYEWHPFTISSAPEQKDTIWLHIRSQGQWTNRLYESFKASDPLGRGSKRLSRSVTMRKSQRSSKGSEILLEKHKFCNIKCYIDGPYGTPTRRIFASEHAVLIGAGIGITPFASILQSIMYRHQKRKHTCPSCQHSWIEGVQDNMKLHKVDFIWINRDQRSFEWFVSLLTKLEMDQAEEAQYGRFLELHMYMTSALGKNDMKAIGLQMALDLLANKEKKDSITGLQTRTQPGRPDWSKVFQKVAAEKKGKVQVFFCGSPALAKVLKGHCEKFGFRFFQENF

Chain of Torsin-1A (Homo sapiens) (O14656 whole entry, looked up): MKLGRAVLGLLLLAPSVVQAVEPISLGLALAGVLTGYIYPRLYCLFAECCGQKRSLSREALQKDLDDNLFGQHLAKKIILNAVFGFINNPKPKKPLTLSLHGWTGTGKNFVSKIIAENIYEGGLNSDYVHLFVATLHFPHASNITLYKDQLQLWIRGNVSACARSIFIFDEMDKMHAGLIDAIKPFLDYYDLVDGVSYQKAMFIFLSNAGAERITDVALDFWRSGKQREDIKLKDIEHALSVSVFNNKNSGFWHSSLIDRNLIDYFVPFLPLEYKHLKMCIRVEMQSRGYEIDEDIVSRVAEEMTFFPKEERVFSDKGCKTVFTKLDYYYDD
Chain of NADPH oxidase 4 (Homo sapiens) (Q9NPH5 whole entry, looked up): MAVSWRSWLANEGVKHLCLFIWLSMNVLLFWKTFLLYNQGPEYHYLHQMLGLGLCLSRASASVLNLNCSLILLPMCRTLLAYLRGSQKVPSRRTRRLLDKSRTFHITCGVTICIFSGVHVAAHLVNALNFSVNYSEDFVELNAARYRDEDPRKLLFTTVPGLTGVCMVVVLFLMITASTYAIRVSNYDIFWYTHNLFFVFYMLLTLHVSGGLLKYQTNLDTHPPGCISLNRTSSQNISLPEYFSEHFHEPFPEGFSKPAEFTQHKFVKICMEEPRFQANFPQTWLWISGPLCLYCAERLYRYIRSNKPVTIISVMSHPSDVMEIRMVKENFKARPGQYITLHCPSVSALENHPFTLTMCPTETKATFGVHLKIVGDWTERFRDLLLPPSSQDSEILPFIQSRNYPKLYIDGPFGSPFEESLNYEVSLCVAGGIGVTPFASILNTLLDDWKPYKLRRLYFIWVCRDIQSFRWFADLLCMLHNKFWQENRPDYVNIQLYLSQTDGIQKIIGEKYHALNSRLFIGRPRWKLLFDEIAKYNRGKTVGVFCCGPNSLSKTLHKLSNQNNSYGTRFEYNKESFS
Chain of NADPH oxidase 2 (Homo sapiens) (P04839 whole entry, looked up): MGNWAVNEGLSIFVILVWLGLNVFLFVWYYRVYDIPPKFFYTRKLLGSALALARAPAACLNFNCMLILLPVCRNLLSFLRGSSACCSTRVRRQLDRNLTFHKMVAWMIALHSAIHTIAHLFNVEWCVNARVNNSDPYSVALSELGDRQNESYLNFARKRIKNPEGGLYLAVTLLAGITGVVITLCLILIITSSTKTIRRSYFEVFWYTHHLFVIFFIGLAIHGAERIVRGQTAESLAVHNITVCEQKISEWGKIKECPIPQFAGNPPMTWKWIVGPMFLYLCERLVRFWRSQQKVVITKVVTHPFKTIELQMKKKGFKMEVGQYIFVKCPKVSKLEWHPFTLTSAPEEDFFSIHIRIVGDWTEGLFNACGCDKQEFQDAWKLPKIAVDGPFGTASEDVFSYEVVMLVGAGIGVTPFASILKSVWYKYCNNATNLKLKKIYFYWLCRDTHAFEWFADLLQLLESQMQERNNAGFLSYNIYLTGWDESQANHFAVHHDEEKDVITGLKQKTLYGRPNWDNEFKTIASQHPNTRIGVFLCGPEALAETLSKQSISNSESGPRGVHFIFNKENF
Chain of Streptavidin (Streptomyces avidinii) (P22629 whole entry, looked up): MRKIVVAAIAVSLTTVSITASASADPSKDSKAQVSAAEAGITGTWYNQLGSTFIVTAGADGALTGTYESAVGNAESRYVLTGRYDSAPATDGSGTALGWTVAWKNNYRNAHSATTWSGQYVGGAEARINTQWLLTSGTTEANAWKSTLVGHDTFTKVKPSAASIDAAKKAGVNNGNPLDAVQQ

As for `COCC(=C=CC[C@@H](O)c1cccc(OCCO)c1)CCO`, the composite z-score is 0.332 in test [1]; 0.105 in test [6]; 0.0051 in test [7]; 1.96 in the test with Torsin-1A (Homo sapiens) [8]; 0.675 in the test with Torsin-1A (Homo sapiens) [9]; 1.23 in [10]. The compound also registered a composite z-score in test [12] of 0.0091. Moreover, the z-score in test [2] was -0.35 (inactive); in test [3] it was 0.65 (inactive); in [4], -0.205 (inactive); in test [5], 0.671 (inactive); in test [11], 0.355 (inactive); in test [13], 2.3 (inactive). Moreover, the z-score in test [14] is 0.152 (inactive); in test [15] it was 0.691 (inactive); in test [16], 0.135 (inactive); in test [17] it was -0.094; in test [18], -0.274 (inactive); in test [19], -0.761 (inactive). This compound also displayed a z-score in [20] of -0.334.
As for `COC(=O)[C@@]1(Cc2ccc(F)cc2)[C@H]2c3cc(C(=O)N(C)C)n(Cc4ccc(O)c(OC)c4)c3C[C@H]2CN1C(=O)c1ccccc1`, the composite z-score is 0.128 in test [1]; 0.575 in test [6]; -0.108 in test [7]; 0.198 with Torsin-1A (Homo sapiens) [8]; 0.484 with Torsin-1A (Homo sapiens) [9]; -0.556 in test [10]. In [12], the composite z-score amounted to 0.681. Also, the z-score in test [2] was -2.65 (inactive); in [3], -1.24 (inactive); in [4] it was 0.387 (inactive); in test [5], 0.0711 (inactive); in test [11], -1.45 (inactive); in test [13], 3.77 (inactive). Besides, the z-score in test [14] is -0.164 (inactive); in [15], 1.74 (inactive); in test [16], -1.74 (inactive); in [17], 2; in [18], -2.68 (inactive); in test [19], -5.32 (inactive). In [20], this compound displayed a z-score of -1.16.
As for `Cc1ccc(F)cc1S(=O)(=O)N[C@@H]1CCN(Cc2cccc3[nH]ccc23)C1`, the composite z-score in test [1] was 0.148; in test [6], -0.0164; in test [7], 0.143; with Torsin-1A (Homo sapiens) [8] it was 0.495; with Torsin-1A (Homo sapiens) [9], 0.913; in test [10], 0.969. The composite z-score in [12] was -0.007. Further, the z-score in test [2] is -2.35 (inactive); in test [3] it was -0.0885 (inactive); in test [4], 1.13 (inactive); in [5] it was -0.714 (inactive); in test [11], -1.41 (inactive); in [13], 1.27 (inactive). The z-score in [14] is 0.137 (inactive); in test [15] it was 0.0401 (inactive); in test [16], 0.451 (inactive); in test [17] it was -0.453; in test [18], 0.116 (inactive); in test [19] it was -0.746 (inactive). In test [20], this compound yielded a z-score of -0.541.
As to `O=C1O[C@H](c2ccccc2)[C@H](c2ccccc2)N2[C@H]1[C@@H](C(=O)N1CCCCCCC1)[C@]1(C(=O)Nc3ccc(C#CC4(O)CCCCCC4)cc31)[C@H]2c1ccccc1OCCO`, the composite z-score in [1] was 2.32; in test [6], 4.02; in test [7], 1.97; with Torsin-1A (Homo sapiens) [8], 3.75; in the test with Torsin-1A (Homo sapiens) [9], 3.55; in [10] it was 2.09. The compound further returned a composite z-score in test [12] of 2.87. In addition, the z-score in test [2] is -3.52 (inactive); in [3], -0.41 (inactive); in test [4], 0.335 (inactive); in test [5], -0.0926 (inactive); in [11], -0.0659 (inactive); in [13] it was 0.707 (inactive). The z-score was 0.216 (inactive) in test [14]; -0.168 (inactive) in [15]; 0.614 (inactive) in test [16]; 0.43 in [17]; 0.643 (inactive) in test [18]; 0.485 (inactive) in test [19]. Further, the z-score in test [20] was 1.56.
